We go through 38 compounds from PubChem BioAssay (NCI).

The panel holds about 83,000 compounds, 20% with a hit somewhere; the sample as a whole holds those more often.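 Cell lines were cultured in 96-well plates, exposed to a single compound concentration, and assessed for percent growth 48 hours later.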 Unmarked numbers belong to inactive results. Calls of active or inactive are those of the source. Rule for the calls: active = growth percent below 10; inactive = the rest.

The experiment deals with HOP-92 NSCLC. Kind of experiment: NCI-60 one-dose screen, 48 h (100 = growth as untreated, 0 = no growth, -100 = all killed). To be noted: 10 µM unless noted.
Consider `O=C(c1cccc(C(=O)c2ccc3c4c(cccc24)C(=O)N(c2ccccc2)C3=O)c1)c1ccc2c3c(cccc13)C(=O)N(c1ccccc1)C2=O`, for which the growth was 85.5%. In the case of `Cc1ccc[n+](CCC(N)=O)c1` it was 91.5%; in that of `Cc1ccc2nc(N)nnc2c1`, 71.9%. As to `CCOc1ccncc1[N+](=O)[O-]`, the growth was 102%. Consider `Oc1cc(O)c2c(c1)O[C@H](c1ccc(O)c(O)c1)[C@@H](O)C2`, for which the growth was 98.5%. Turning to `Cn1c(=O)c2nc3c(=O)n(C)c(=O)n(C)c3nc2n(C)c1=O`, the growth is 127%. Take `C=CCOc1ccc(Cl)cc1Cl`: the growth is 77.3%. In the case of `CCOC(=O)/C(O)=C(\C=N\C(=S)Nc1ccc(Cl)c(Cl)c1)C(=O)OCC`, the growth is 95.5%. Take `CCOc1ccc(NC(=S)N2CCC(CCCC3CCN(C(=S)Nc4ccc(OCC)cc4)CC3)CC2)cc1`: the growth was 59.2%. On to `Clc1ccc(C(SCc2ccccc2)SCc2ccccc2)cc1`, for which the growth was 83%.

As for `CC(=O)C1C(=O)C(=O)N(c2ccc(Cl)c(Cl)c2)C1=O` (stereo not drawn), the growth is 116%.

Consider `Cc1cc(Cl)cc(Cc2cc(Cl)cc(C)c2O)c1O`, for which the growth was -33% (active). As to `c1ccc(Oc2c3ccccc3nc3ccccc23)cc1`, the growth is 8.21% (active). Take `O=[N+]([O-])c1ccc2[nH]c(=S)n(/C=C(/c3ccc(Cl)cc3Cl)S(=O)(=O)Cc3ccc(Cl)cc3Cl)c2c1`: the growth is 112%. For `N#C/C(=C\c1ccc(C#N)cc1)C(=O)c1ccccc1`, the growth was 86.3%. For `COc1cc(OC)c(NC(=O)C(Sc2nc(C)cc(C)c2C#N)c2ccccc2)cc1Cl` (stereo not drawn), the growth is 80.9%. In the case of `O=c1nc(Nc2cccc(Cl)c2)oc2cc(Cl)oc(=O)c12` it was 47.2%; in that of `C/C(O)=C(/C=N\C(=S)Nc1ccc(S(=O)(=O)Nc2nccs2)cc1)C(=O)Nc1ccccc1C`, 87.5%. For the compound `CC(O)C(F)(F)C(F)(F)C(F)(F)F` (stereo not drawn), the growth is 117%. Turning to `CCOP(=O)(NC(c1ccccc1)c1ccccc1)OCC`, the growth was 89.7%. Take `CC(=O)OCC1OC(n2cnc3c(=S)nc(N)[nH]c32)C(OC(C)=O)C1OC(C)=O` (stereo not drawn): the growth was 28.4%.

For the compound `CCCCn1cnc2c(=O)[nH]cnc21`, the growth was 89.3%.

For `O=C(NCc1ccccc1)/C(=C/c1ccccc1)NC(=O)c1ccccc1`, the growth was 85.8%. Regarding `O=CNCCc1ccccc1`, the growth is 88.5%. Take `COC1OC(C(COC(C)=O)OC(C)=O)C(OC(C)=O)C(OC(C)=O)C1OC(C)=O` (stereo not drawn): the growth is 128%. As to `O=S(Cc1ccccc1)/C(=C/NC(=S)Nc1cc(Cl)ccc1Cl)c1ccccc1` (stereo not drawn), the growth is 101%.

Turning to `Cc1c(Cl)cccc1N=C=S`, the growth was 69.6%.

Take `CC(=O)C1C(=O)C(=O)N(c2cccc([N+](=O)[O-])c2)C1=O` (stereo not drawn): the growth was 95.6%. For the compound `CCOc1ccc2c(c1)c(C)cc(C)[n+]2CC`, the growth was 54.2%. Take `S=CN1CCCCC1`: the growth is 103%. Then `Cc1nc(C)c(C(=O)O)cc1C(=O)O`, with 103%; and `Cc1cc(CC(=O)NCCO)n(CCO)c(=O)c1`, with 115%; and `NC(CSSCC(N)C(=O)O)C(=O)O` (stereo not drawn), with 17.3%. As to `C/C(O)=C(/C=N/C(=S)Nc1ccccc1)C(=O)Nc1ccccc1C`, the growth is 92.6%. In the case of `CC(C)(C)[Si](C)(C)OCC1OC(n2cnc3c(N)ncnc32)CC1OS(C)(=O)=O` (stereo not drawn) it was 98.5%; in that of `NNC(=O)N/N=C1\C(=O)N(c2nccs2)C(=O)C(=O)C1c1nc2ccccc2s1` (stereo not drawn), 98.6%; in that of `C(=C\c1ccncc1)/c1ccncc1`, 87.9%. For the compound `CC(=O)NCNC(C)=O`, the growth was 150%.
